Pf growth 48h – inhibits P. falciparum growth in the first generation, 48 h. Potency, µM (top dose mostly 28.7 µM), inactives show at the top dose activity change, negative = inhibition, actives largely listed as inhibitors. P. falciparum luciferase growth in erythrocytes, 48 h. actives 5.9% (n = 310,000); further: on the % scale 0 is the no-effect control and ±100 the full control effect
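Firefly luciferase activity from engineered P. falciparum reports growth; inhibitors lower the luminescent signal. Cultures contained 2% hematocrit erythrocytes at 0.1% final parasitemia.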
NS1 inh – inhibitors of influenza NS1 protein function; Potency, µM (titrated, usually from 46.1 µM), for inactives: at the top dose activity, positive = more growth; actives 0.4% (n = 270,000); calls by dose curve; further: actives are rising curves; nearly all actives have a fitted effect of over 50% in size
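Recovery from NS1-induced slow growth read by OD600 in budding yeast switched to galactose assay medium (pH 6.0, -URA) at 1:100 dilution. Compound 23 nl per well; the matching strain lacking NS1 serves as control.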
Pf growth 96h – P. falciparum growth inhibition at 96 hours; P. falciparum luciferase reporter growth, 96 h; Potency, µM (titrated, usually from 28.7 µM), inactives show top-dose activity change, negative = inhibition, usual class: inhibitors; actives 6.9% (n = 320,000); AID 504834; further: on the % scale 0 is the no-effect control and ±100 the full control effect
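P. falciparum expressing integrated firefly luciferase grown in erythrocytes (2% hematocrit, 0.05% parasitemia final) with compounds for 96 hours at 37 C, 5% CO2. Growth inhibition read as loss of luminescence after adding luciferase detection reagent.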
VACV Venus inh – vaccinia inhibition (Venus reporter); Vaccinia virus Venus reporter expression, fluorescence; Potency, µM (series often up to 36.5 µM), without a hit: at the highest dose activity change, negative = inhibition, hits mostly inhibitors; actives 0.46% (n = 330,000); AID 720580; calls by dose curve; tested in A549 cells; further: on the % scale 0 is the no-effect control and ±100 the full control effect; nearly all actives have a fitted effect of over 30% in size
Vaccinia mCherry – inhibitors of vaccinia virus infection (mCherry reporter signal); AID 720579; Potency, µM (series often up to 36.5 µM), inactives show at the top dose activity change, negative = inhibition, most hits filed as inhibitors; Vaccinia virus mCherry reporter infection, fluorescence; actives 0.63% (n = 310,000); calls by dose curve; tested in A549 cells; further: on the % scale 0 is the no-effect control and ±100 the full control effect; nearly all actives have a fitted effect of over 35% in size
HCV inhibitor – blocks hepatitis C virus. Huh7.5.1 HCVcc-Cre infection, luciferase reporter, 44 h. actives 3.4% (n = 340,000). Potency, µM (top dose mostly 41.8 µM), inactives show top-dose activity change, negative = inhibition, actives largely listed as inhibitors; further: on the % scale 0 is the no-effect control and ±100 the full control effect
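HCVcc-Cre virus at an moi near 0.5 was added right after compound to cells cultured 4 h from seeding (1,000 cells/well). Luciferase activity was determined 44 h later, 15 min after substrate addition at RT.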
An asterisk follows results filed as active; i = inactive; ? = inconclusive; nt = no result given; [ ] = another dose, or the depositor's remark. A selection: hits, their analogues and other compounds. The true share with any hit is near 11%. Unless noted, the call rests on the fitted dose curve; in most records, active means well fitted inhibition curve with a large enough effect; inconclusive means small, poorly fitted or top-dose-only effect, or another doubt; inactive means no such curve, though single readings can be large or run the other way. Potency means the concentration at half of the fitted maximal effect.

SMILES	Pf growth 48h	NS1 inh	Pf growth 96h	VACV Venus inh	Vaccinia mCherry	HCV inhibitor
CCOC(=O)N1CCN(CC(O)COc2ccccc2C(C)C)CC1 (configuration not stated)	?	-15%	?	-28%	nt	-2%
CSCCC(NC(=O)c1ccccc1Cl)C(=O)N1CCCCCCC1 (configuration not stated)	3%	nt	5%	nt	nt	6%
Cc1ccccc1C(=O)Nc1ccc(C(=O)OCc2cc(=O)n3nc(C(C)C)sc3n2)cc1	nt	nt	nt	-21%	-20%	nt
CN1C(=O)NC(c2ccccc2[N+](=O)[O-])C2=C1CC(C)(C)CC2=O (configuration not stated)	-8%[0.00184 µM]	12%	9.3µM*	5%	i	1%
CC(C)COc1ccc(C/C(N)=N/n2cnnc2)cc1	3%	0%	20%	-12%	i	14µM*
CCCN(CCC)C(=O)c1cc2c(=O)[nH]c3ccc(C)cc3c2s1	?	nt	2%	nt	nt	11µM*
CCOc1ccc(CCNC(=O)Cn2c(=O)oc3ccccc32)cc1OCC	8.3µM*	6%	nt	nt	nt	17%
Cc1ccc(-c2cc(NC(=O)CCl)n(-c3ccccc3)n2)cc1	10%	-161%	4%[5.75 µM]	-12%	-5%	?
CCc1nnc(NC(=O)c2ccc(F)c(S(=O)(=O)N3CCCCC3)c2)s1	8%	13%	12µM*	nt	nt	2%
CC(=O)CCC(C)=O	35%	nt	58%	?	13µM*	18%
O=C(c1cccnc1)N1CCN(Cc2ccc3c(c2)OCO3)CC1	12%	2%	4.1µM*	1%	-9%	5%
Cc1ccc(C)n1CCN1CCN(C(=O)CSc2nc3ccccc3nc2N2CCOCC2)CC1	12µM*	?	-1%	-20%	nt	7%
FC(F)C(F)(F)Oc1cccc(Nc2nccn3c(-c4cccc5cccnc45)cnc23)c1	nt	nt	nt	-15%	-14%	nt
O=C(Nc1ccc(S(=O)(=O)N2CCOCC2)cc1)C1CC1	32%	-1%	4.7µM*	0%	-11%	3%
COCCCNC(=O)CSc1nc2ccccc2c(=O)n1CCCN1CCCCC1	22%	-3%	17%	nt	nt	8%
CC1CCCN(S(=O)(=O)c2ccc(CN3C(=O)c4cccnc4C3=O)cc2)C1 (configuration not stated)	41%	-1%	?	-8%	-10%	6%
Cc1nn(-c2ccc(C(=O)N3CCN(S(=O)(=O)c4ccccc4C(F)(F)F)CC3)cc2)c(C)c1Cl	13µM*	nt	?	nt	nt	0%
O=C(NN1C(=O)/C(=C/c2ccc(O)c(O)c2)SC1=S)c1ccccc1	-24%	24%	10µM*	i	163%	-15%
COc1ccc(C2CN=NC23CCc2ccccc2C3=O)cc1 (configuration not stated)	13µM*	0%	?	nt	nt	-19%
Cc1cc(Nc2ccccc2)nc(NCc2ccccc2)n1	0.59µM*	-47%	?	?	-31%	?
COc1cc(OC)cc(C(=O)Nc2ccc3nc4n(c(=O)c3c2)CCCCC4)c1	56%	-9%	13µM*	-9%	-9%	?
COc1ccc(OC)c(/C=N/NC(=O)c2[nH]ncc2Br)c1	45%	-5%	54%	-16%	-15%	8%
CC(C)N1CCC(N2CCN(C3CCCC3)CC2CCO)CC1 (configuration not stated)	-14%	8%	13µM*	-6%	-8%	4%
Cc1ccc(NC(=O)c2ccc(N3CCOCC3)c([N+](=O)[O-])c2)cc1S(=O)(=O)N1CCOCC1	?	12%	?	-23%	-12%	3.5µM*
COc1cc(NC(=O)C(C)Oc2ccccc2)cc(OC)c1 (configuration not stated)	5%	-10%	185%	2%	-13%	?
SMILES	Pf growth 48h	NS1 inh	Pf growth 96h	VACV Venus inh	Vaccinia mCherry	HCV inhibitor
COc1ccccc1N1CCN(C(=O)c2cccc(S(=O)(=O)N3CCCCCC3)c2)CC1	13µM*	nt	?	nt	nt	?
O=C(COC(=O)Cc1ccsc1)Nc1ccc(Cl)c(S(=O)(=O)N2CCOCC2)c1	0%	-20%	-19%	-7%	i	12%
COc1ccc(-c2ccc(C(=O)Nc3ccc(NC(C)=O)cc3)c3occc23)c(C)c1	nt	nt	nt	-1%	1%	nt
O=C(O)c1ccccc1-n1cccc1C(=O)O	13%	-1%	2%	-3%[7.34 µM]	i[7.34 µM]	26%
COc1ccc(-n2c(CN3CCN(Cc4ccccc4)CC3)nc3ccc([N+](=O)[O-])cc3c2=O)c(OC)c1	?	4%	?	-12%	-9%	-9%
Cc1ccc(-c2nn(-c3ccccc3)cc2C(=O)N2CCOCC2)cc1C	?	3%	?	-9%	i	-9%
CC1(C)C[C@H]2C3=CCC4[C@@]5(C)CC[C@H](O)[C@@](C)(CO)C5CC[C@@]4(C)[C@]3(C)C[C@@H](O)[C@@]2(CO)[C@@H](O)[C@@H]1O (some centres not stated)	nt	nt	nt	-13%	-8%	4%
CC(C)c1ccc(OCC(=O)N2CCc3ccccc3C2)cc1	31%	-19%	-16%	-10%	i	-8%
CCCCN(C(=O)c1ccc(N(C)S(=O)(=O)c2ccc(C)cc2)cc1)c1c(N)n(CCC)c(=O)[nH]c1=O	?	12%	?	-8%	1%	7%
Cc1cc(OC(=O)c2ccco2)c2c3c(c(=O)oc2c1)CCC3	-8%	6%	?	-6%	-12%	-2%
CC(C)C(NC(=O)c1ccco1)C(=O)OCC(=O)NCCc1ccccc1 (configuration not stated)	-1%	nt	54%	nt	nt	6%
Cn1c(=O)c2c(nc(Cc3ccccc3)n2C)n(C)c1=O	93%	3%	-10%	-12%	i	19%
CCn1nc(C)cc1-c1nnc(Sc2ncc([N+](=O)[O-])s2)n1C	8%[0.00184 µM]	-84%	0%	nt	nt	3.5µM*
O=C(Nc1cccc(-c2nn[nH]n2)c1)c1ccc(Cl)s1	-12%	9%	?	nt	nt	15%
Nc1ccccc1Nc1nc2ccccc2[nH]1	66%	?	10µM*	-4%	-29%	?
COc1cccc(CC(=O)NNC(=O)c2ccc3c(c2)OCO3)c1	69%	12%	8%	nt	nt	7%
C=C(C)c1cccc(C(C)(C)NC(=O)NCc2ccc(OC)c(OC)c2)c1	-12%	13%	4%	nt	nt	11µM*

Assay outcomes from PubChem BioAssay.
